Results on 18 molecules are retold here after PubChem BioAssay (NCATS).

Where “and” joins values, the source holds several entries; their conditions need not be identical. Equal values may be shown once. Inconclusive results are not listed. For some assays here: Measured potencies and affinities stand elsewhere. Calls of active or inactive are those of the source.

For assay [1] the following is noted: Ebola virus entry assay, green fluorescence channel.
The conditions of assay [2]: Ebola virus entry assay, blue channel fluorescence.
The conditions of assay [3]: Ebola virus entry assay, green fluorescence channel. This is another data set of the same source.
The conditions of assay [4]: Ebola virus entry assay, ratio channel readout.
For assay [5] the following is noted: Ebola virus entry assay, blue channel fluorescence. The source holds these as a separate data set.
For assay [6] the following is noted: Ebola virus entry assay, ratio channel.
Assay [7] is described as follows: qHTS Assay for Identifying Gametocytocidal Compounds (AID 743244; active means well fitted curve in the direction sought with a large enough effect; an effect the other way counts as inactive or inconclusive; further: potency means the concentration at half of the fitted maximal effect;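 on max response: on the % scale 0 is the no-effect control and ±100 the full control effect; actives lower the fluorescent signal which means gametocytes are killed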). The conditions noted are these: P. falciparum 3D7 stage III-V gametocytes, alamarBlue, 72 h; max response: stronger effect = lower value. In outline:
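In this qHTS viability screen, late-stage 3D7 gametocytes are incubated with compound for 72 h, then with alamarBlue for 24 h; reduced resorufin fluorescence marks killing.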

The nature of assay [8]: qHTS assay for small molecule agonists of the antioxidant response element (ARE) signaling pathway measured by Nrf2-dependant transcriptional activity (AID 720636; active means well fitted curve in the direction sought with a large enough effect in the repeat runs; an effect the other way counts as inactive or inconclusive; further: % of control where 0% means no effect). Particulars: ARE-luc HepG2, Nrf2 luciferase reporter, 16 h; series mostly up to 92.4 µM. In outline: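 In HepG2 cells engineered with an Nrf2-responsive luciferase gene, ARE induction was quantified as luminescence after 16 hr compound treatment at 37 C.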
On the technique in general: Quantitative high-throughput screening tests each substance at several concentrations.

The nature of assay [9]: qHTS assay for small molecule antagonists of the retinoid-related orphan receptor gamma (ROR-gamma) signaling pathway - cell viability counter screen (AID 720652; active means well fitted curve in the direction sought with a large enough effect in the repeat runs; an effect the other way counts as inactive or inconclusive;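 further: compound exposure lasted 16 hr before ATP read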; further: potency means the concentration at half of the fitted maximal effect). Particulars: RORgamma reporter cell line viability counter screen; series mostly up to 92.2 µM. Put shortly: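 Steps: seed CHO cells bearing TET-inducible ROR and ROR response element-luciferase; rest 5 hr at 37 C; add compound, then doxycycline; incubate 16 hr; add CellTiter-Glo and read luminescence as ATP-based viability.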

Assay [10] is described as follows: qHTS assay for small molecule agonists of the antioxidant response element (ARE) signaling pathway measured by Nrf2-dependant transcriptional activity - cell viability counter screen (AID 720653; active means well fitted curve in the direction sought with a large enough effect in the repeat runs; an effect the other way counts as inactive or inconclusive; further: on the % scale 0 is the no-effect control and ±100 the full control effect). The conditions noted are these: ARE-bla HepG2 viability, CellTiter-Glo ATP luminescence, 16 h; max response: stronger effect = lower value. In outline:
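ARE-bla HepG2 cells treated with compounds for 16 h at 37C; this counter screen measures viability as intracellular ATP by CellTiter-Glo luminescence after 30 min at room temperature.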

Assay [11] deals with T1, Hexokinase-4 (Homo sapiens) + Glucokinase regulatory protein (Homo sapiens) (UniProt P35557+Q14397). As to the kind of experiment: qHTS assay for inhibitors of recombinant human GCK-GKRP interaction: ADP-Glo assay (AID 743206; active means well fitted curve in the direction sought with a large enough effect; an effect the other way counts as inactive or inconclusive;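 further: plate controls were DMSO plus enzyme for no effect and no enzyme for full effect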). Particulars: ADP-Glo luminescence, 60 min, 0% = vehicle-only wells with enzyme present; series mostly up to 76.9 µM. Put shortly:
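Pin-transferred compounds meet a 15 nM GST-GCK/15 nM FLAG-GKRP/2 uM S6P mix (dispense concentrations). ATP is then added to 0.4 mM final with 5 mM glucose, and the reaction runs 60 min at room temperature. ADP is quantified luminescently.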

The target of assay [12] is T1, Hexokinase-4 (Homo sapiens) + Glucokinase regulatory protein (Homo sapiens). Kind of assay: qHTS assay for inhibitors of recombinant human GCK-GKRP interaction: HTRF assay (AID 743207; active means well fitted curve in the direction sought with a large enough effect; an effect the other way counts as inactive or inconclusive;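 further: 0% = DMSO with GCK present and -100% = DMSO wells lacking GCK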). The conditions noted are these: recombinant GCK-GKRP HTRF binding, 60 min; series mostly up to 57.5 µM. Put shortly:
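HTRF read-out (ex 320 nm; 615/665 nm emission) after 60 min RT equilibration of 5 nM GST-GCK, 5 nM FLAG-GKRP, 2 uM S6P, compound and anti-FLAG/anti-GST detection antibodies; signal normalized between DMSO wells with and without GCK.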

A short description of assay [13]: qHTS assay for cell viability of HEK293 cells (AID 743288; active means well fitted curve in the direction sought with a large enough effect; an effect the other way counts as inactive or inconclusive; further: nearly all actives have a fitted effect of over 50% in size; further: potency means the concentration at half of the fitted maximal effect; on max response: on the % scale 0 is the no-effect control and ±100 the full control effect). The conditions noted are these: ATP luminescence (CellTiter-Glo), 18 h; max response: stronger effect = lower value. Put shortly:
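ATP luminescence (CellTiter-Glo) reports metabolically competent cell number after parental HEK293 cells, 2,000/well, were treated with DMSO-dissolved compounds for 18 h at 37 C; reagent incubation 30 min, room temperature.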

A short description of assay [14]: qHTS profiling of the MIPE4 collection as inhibitors of Plasmodium falciparum (3D7) proliferation (AID 743344).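 Further: scaled between DMSO vehicle wells and 0.29 µM artemisinin as full inhibition.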 The conditions noted are these: P. falciparum 3D7 in erythrocytes, SYBR Green DNA fluorescence, 72 h; at 28.5 µM (top of the series) unless noted. Put shortly:
(§1)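 Parasite DNA was quantified by SYBR Green I fluorescence (ex 485, em 535 nm) after overnight lysis in saponin/Triton buffer at room temperature. Cultures at 0.3% parasitemia and 2.5% hematocrit were first exposed to compound for 72 h at 37 C; signals were normalised to artemisinin (0.29 uM) and vehicle wells.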

A short description of assay [15]: qHTS profiling of the MIPE4 collection as inhibitors of Plasmodium falciparum (DD2) proliferation (Rep 2) (AID 743346). The conditions noted are these: P. falciparum Dd2 in erythrocytes, SYBR Green DNA, 72 h; at 28.5 µM (top of the series) unless noted. In outline:
as §1

Assay [16] is described as follows: qHTS profiling of the MIPE4 collection as inhibitors of Plasmodium falciparum (HB3) proliferation (AID 743347).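 Further: plate controls were DMSO vehicle wells for no effect and artemisinin wells for full effect.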 The conditions noted are these: P. falciparum HB3 in erythrocytes, SYBR Green DNA, 72 h; at 28.5 µM (top of the series) unless noted. Put shortly:
as §1

The nature of assay [17]: qHTS profiling of the MIPE4 collection as inhibitors of Plasmodium falciparum (DD2) proliferation (AID 743345). Particulars: P. falciparum Dd2 in erythrocytes, SYBR Green DNA, 72 h; at 28.5 µM (top of the series) unless noted. In outline:
as §1
Wherever efficacy is given: 0% is about no effect.

T1 sequence (P35557 whole entry, looked up): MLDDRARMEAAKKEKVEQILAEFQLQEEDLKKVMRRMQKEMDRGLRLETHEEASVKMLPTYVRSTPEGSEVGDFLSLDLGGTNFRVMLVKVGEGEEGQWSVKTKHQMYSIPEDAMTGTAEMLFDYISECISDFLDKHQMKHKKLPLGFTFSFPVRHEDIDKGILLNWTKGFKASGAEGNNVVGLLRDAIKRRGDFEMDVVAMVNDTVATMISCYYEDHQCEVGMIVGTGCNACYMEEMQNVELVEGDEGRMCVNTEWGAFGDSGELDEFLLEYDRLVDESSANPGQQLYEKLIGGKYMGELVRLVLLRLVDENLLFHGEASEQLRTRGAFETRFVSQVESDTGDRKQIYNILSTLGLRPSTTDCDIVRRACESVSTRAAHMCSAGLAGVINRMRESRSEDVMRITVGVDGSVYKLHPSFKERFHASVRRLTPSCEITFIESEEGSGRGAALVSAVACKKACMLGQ
T1 sequence (Q14397 whole entry, looked up): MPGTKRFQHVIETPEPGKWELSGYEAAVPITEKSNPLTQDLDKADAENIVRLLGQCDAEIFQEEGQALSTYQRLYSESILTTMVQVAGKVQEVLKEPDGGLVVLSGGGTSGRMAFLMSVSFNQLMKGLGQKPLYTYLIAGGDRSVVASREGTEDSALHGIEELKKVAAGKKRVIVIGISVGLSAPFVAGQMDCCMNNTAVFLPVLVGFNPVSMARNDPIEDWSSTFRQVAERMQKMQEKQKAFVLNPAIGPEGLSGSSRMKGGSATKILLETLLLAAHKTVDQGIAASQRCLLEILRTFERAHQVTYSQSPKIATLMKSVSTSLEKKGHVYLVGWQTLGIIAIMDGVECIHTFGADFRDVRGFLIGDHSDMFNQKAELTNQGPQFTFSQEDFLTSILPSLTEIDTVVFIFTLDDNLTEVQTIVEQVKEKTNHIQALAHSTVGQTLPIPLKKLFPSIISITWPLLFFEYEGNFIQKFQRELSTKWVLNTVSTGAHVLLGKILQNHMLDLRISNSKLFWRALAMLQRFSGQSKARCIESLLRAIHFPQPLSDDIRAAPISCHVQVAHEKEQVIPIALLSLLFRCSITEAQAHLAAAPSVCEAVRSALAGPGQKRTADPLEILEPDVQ

Turning to `Nc1nc(N)c2nc(-c3ccccc3)c(N)nc2n1`, in assay [1], the efficacy is 17.5% (inactive). In addition, the call in assay [2], in assay [3], in [4], in assay [5] and in assay [6] was inactive.
Broadly, the AC50 is the concentration at which the activity in the assay is half-maximal. `C=C1C[C@@H]2[C@H](CC[C@]3(C)C(=O)CC[C@@H]23)[C@@]2(C)C=CC(=O)C=C12`: the max response in assay [7] was -0.643% (inactive). The efficacy in assay [1] was 112% (inactive). Besides, the result in assay [2], in assay [3] and in [4] was inactive. Besides, the half-maximal activity concentration (AC50) in [5] was 28.2 µM (active); in [6], 25.1 µM (active).
Turning to `CCCC(C)(COC(N)=O)COC(=O)NC(C)C` (centres undefined), the Potency result in assay [8] and in assay [9] was “inactive” each time. In addition, the max response was -3.52% (inactive) and -3.1% (inactive) in assay [10]; 10.4% (inactive) and -6.54% (inactive) in assay [7]; -8.51% (inactive) and -1.5% (inactive) in assay [13]. Also, the outcome in assay [11], in assay [12], in assay [2], in assay [3], in assay [4] and in assay [5] was inactive. Further, in assay [6], the result was inactive. The parasite growth, % of DMSO control in assay [14] stood at 93%. Further, the parasite growth, % of control (lower = inhibition) in assay [15] came out at 119%. This molecule also had a growth, % of control in [16] of 100%. For the same molecule, the efficacy in [1] is 22.1% (inactive).
Take `CC(C)C(=O)Nc1ccc([N+](=O)[O-])c(C(F)(F)F)c1`: in assay [14], the parasite growth, % of DMSO control was 93%. Also, the parasite growth remaining, % of DMSO control (lower = more inhibition) in assay [17] was determined as 91%. The parasite growth, % of control (lower = inhibition) in assay [15] came to 69.2%. For the same molecule, in [16], the growth, % of control turned out to be 88.5%. The efficacy in assay [1] is -18.2% (inactive). In addition, the result in [2], in [3], in assay [4], in [5] and in assay [6] was inactive.
On to `OC(Cn1cncn1)(Cn1cncn1)c1ccc(F)cc1F`, for which the parasite growth, % of DMSO control in assay [14] worked out at 95.6%. In assay [15], the parasite growth, % of control (lower = inhibition) was 88.1%. For the same molecule, in [16], the growth, % of control came out at 103%. Further, in assay [1], the efficacy was -11.5% (inactive). For the same molecule, the molecule was classed as inactive in [2], in assay [3], in assay [4], in assay [5] and in assay [6].
With `CC(=O)Oc1ccccc1C(=O)Nc1ncc([N+](=O)[O-])s1`, in assay [9], the Potency is 5.96 µM (active). Also, the max response in assay [7] was 33.5% (inactive). Besides, the efficacy in assay [1] was 16.8% (inactive). For the same molecule, the molecule was classed as inactive in [2], in assay [3], in assay [4], in assay [5] and in [6].
`CC1OC(C)OC(C)O1` (centres undefined): the max response in [7] was -0.681% (inactive) and 11.3% (inactive). Further, the efficacy in assay [1] was 12.6% (inactive). Moreover, the call in assay [2], in assay [3], in assay [4] and in assay [5] was inactive.
In [14], `O=NN(CCCl)C(=O)NCCCl` yielded a parasite growth, % of DMSO control of 95.8%. Moreover, in assay [15], the parasite growth, % of control (lower = inhibition) is 150%. The molecule further registered a growth, % of control in assay [16] of 83.1%. In addition, in assay [1], the efficacy was -15% (inactive). Also, the outcome in assay [2], in assay [3], in [4], in [5] and in assay [6] was inactive.
For `Cc1c(OCC(F)(F)F)ccnc1CS(=O)c1nc2ccccc2[nH]1` (centres undefined), the max response in [7] was 1.82% (inactive). The molecule further showed a parasite growth, % of DMSO control in assay [14] of 56.6%. Moreover, the parasite growth, % of control (lower = inhibition) in assay [15] came to 42.1%. Further, the growth, % of control in assay [16] turned out to be 50.8%. Also, the efficacy in [1] was 18.5% (inactive). In addition, the call in assay [2], in [3], in assay [4] and in [5] was inactive.
The molecule `Cc1nc2n(c(=O)c1CCN1CCC(c3noc4cc(F)ccc34)CC1)CCCC2` showed a parasite growth, % of DMSO control in assay [14] of 38.3%. In addition, the parasite growth, % of control (lower = inhibition) in assay [15] was 48.7%. In addition, the growth, % of control in [16] is 60.5%. Further, the efficacy in assay [1] was 54.5% (inactive). For the same molecule, the molecule was called inactive in assay [2], in [3], in assay [4], in assay [5] and in assay [6].
On to `C[C@]12C/C(=C/O)C(=O)C[C@@H]1CC[C@@H]1[C@@H]2CC[C@@]2(C)[C@H]1CC[C@]2(C)O`, for which the max response in assay [10] was 3.17% (inactive) and 10.2% (inactive); in [7], 18.9% (inactive); in assay [13], -10.8% (inactive) and -7.35% (inactive). The efficacy in assay [1] was 90.8% (inactive). Also, the molecule was called inactive in assay [2], in assay [3], in assay [4] and in [5]. Also, in [6], the concentration at half-maximal activity (AC50) is 14.1 µM (active).
Consider `CCN(C(C)=O)c1cccc(-c2ccnc3c(C#N)cnn23)c1`, for which, in assay [7], the max response is 4.87% (inactive). In addition, in assay [1], the efficacy is 22.6% (inactive). The result in assay [2], in assay [3], in assay [4] and in [5] was inactive.
In the case of `CN(C)C(=O)C(CCN1CCC(O)(c2ccc(Cl)cc2)CC1)(c1ccccc1)c1ccccc1`, in assay [7], the Potency is 11.2 µM (active) and 1.26 µM (active). For the same molecule, the efficacy in assay [1] was -226% (inactive). In addition, the AC50 was 11.2 µM (active) in assay [2], 3.16 µM (active) in [5] and 2.51 µM (active) in assay [6]. The molecule was classed as inactive in assay [3] and in assay [4].
As to `CC(C)C1CCC(C(=O)N[C@H](Cc2ccccc2)C(=O)O)CC1` (some centres undefined), the efficacy in assay [1] was -31.7% (inactive). In addition, the call in [2], in assay [3], in [4] and in assay [6] was inactive.
Turning to `CCN(CC)CCN1C(=O)CN=C(c2ccccc2F)c2cc(Cl)ccc21`, the max response in assay [7] was 9.52% (inactive). For the same molecule, the efficacy in assay [1] was 47.1% (inactive). In addition, the call in assay [2], in [3], in [4] and in assay [6] was inactive. Also, the AC50 in assay [5] is 35.5 µM (active).
`N[C@@H](Cc1ccc(N(CCCl)CCCl)cc1)C(=O)O`: the figures for the Potency in [9] and in assay [13] were 21.1 µM (active) and 50.1 µM (active), respectively. The max response was -3.2% (inactive) and -6.56% (inactive) in assay [10]; 7.49% (inactive) in assay [7]. This molecule also returned a parasite growth, % of DMSO control in assay [14] of 47.5%. In assay [15], the parasite growth, % of control (lower = inhibition) was 31.9%. The growth, % of control in assay [16] is 57.1%. Also, the efficacy in [1] was 12.7% (inactive). Further, the outcome in assay [2], in assay [3], in assay [4] and in [5] was inactive.
`CCN(CCO)CCCC(C)Nc1ccnc2cc(Cl)ccc12` (centres undefined): the efficacy in assay [1] was 21.3% (inactive). Moreover, the molecule was classed as inactive in [2], in assay [3] and in assay [4]. For the same molecule, the AC50 in assay [5] is 1.12 µM (active); in assay [6] it was 1.41 µM (active).
In [14], `Nc1nc(F)nc2c1ncn2[C@@H]1O[C@H](CO)[C@@H](O)[C@@H]1O` came in with a parasite growth, % of DMSO control of 31%. The molecule also displayed a growth, % of control in assay [16] of 81.8%. In addition, the efficacy in assay [1] is 16.7% (inactive). Moreover, the outcome in assay [2], in assay [3], in assay [4], in assay [5] and in assay [6] was inactive.
